From PubChem BioAssay (EPA / NIEHS) come the findings set out here.

Several values for one entry are separate records, joined by “and”; a condition that tells them apart may be missing. Identical values can stand only once. Results filed as inconclusive are left out. A structure can be active in one record and inactive in another. Activity calls are given as the source filed them. How the source made its calls, unless noted: active means hit-call score of the fitted dose curve at least 0.9, where 1 is the maximum; inactive means score below 0.9.

Read-out in assay [1]: Monokine induced gamma interferon (MIG), CXCL9 (gene 4283)
Kind of assay: BSK_SAg_MIG: BioMAP Diversity Plus: SAg Assay for Monokine induced gamma interferon (MIG) Biomarker Activity (AID 2283092). As to conditions: primary human HUVEC with PBMC; actives raise or lower the signal. The method in brief: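 Measures CXCL9 protein by ELISA in a human vascular primary-cell co-culture (umbilical vein endothelium with PBMC) 24 h after chemical addition. Activity is scored up or down from the DMSO control.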

The nature of assay [2]: BSK_SAg_PBMCCytotoxicity: PBMC Cytotoxicity Assessment in the BioMAP Diversity Plus: SAg Assay (AID 2283093).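 Further: PBMC viability measured as Alamar Blue reduction fluorescence at 546/580 nm; fitted both ways against DMSO so a hit may be loss or gain of signal.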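 On AC50: PBMC superantigen activated with SEB plus TSST-1 one hour after compound addition.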 As to conditions: primary human HUVEC with PBMC. In short, it runs like this: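 Alamar Blue reduction (6 h, 546/580 nm) reports PBMC cytotoxicity after 90 h superantigen activation (SEB, TSST-1; 20 ng/mL final each) with 1 h compound pre-treatment. Gain or loss of signal fitted versus DMSO.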

Read-out in assay [3]: Interleukin-8 (IL8), CXCL8 (gene 3576)
Put plainly: BSK_SAg_IL8: BioMAP Diversity Plus: SAg Assay for Interleukin-8 (IL8) Biomarker Activity (AID 2283094). Particulars: primary human HUVEC with PBMC; actives raise or lower the signal. In short, it runs like this:
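Chemicals were dosed onto a human endothelial–PBMC co-culture, and IL-8 was quantified by ELISA after 24 h. Both increases and decreases were fitted relative to DMSO.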

Assay [4] can be described thus: BSK_SAg_Proliferation: Cell Proliferation Assessment in the BioMAP Diversity Plus: SAg Assay (AID 2283095).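 Further: relative cell number as total protein by SRB absorbance in sub-confluent culture.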 As to conditions: primary human HUVEC with PBMC. In short, it runs like this: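 Absorbance of sulforhodamine B at 560 nm reports total protein in a human vascular endothelial/PBMC co-culture after 96 h chemical exposure. Gain or loss of signal is fitted in both directions against DMSO.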

Assay [5] can be described thus: BSK_SAg_SRB: Viability Assessment in the BioMAP Diversity Plus: SAg Assay (AID 2283096).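 Further: cells read one day after compound addition; hits may be either gain or loss of signal compared with DMSO.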 Particulars: primary human HUVEC with PBMC. The method in brief: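 This overt-cytotoxicity endpoint quantifies protein in human endothelial/PBMC co-cultures at 24 h using SRB absorbance (560 nm) after trichloroacetic acid fixation. Values reflect signal change from the DMSO negative control, fitted bidirectionally.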

The target of assay [6] is human CYP1A1, CYP1A1 (gene 1543) (UniProt P04798). Put plainly: NVS_ADME_hCYP1A1: NovaScreen (NVS) CYP450-related Enzyme Activity (ADME) Assay for human CYP1A1 (AID 2283100; active means hit-call score of the fitted dose curve at least 0.9, where 1 is the maximum). The method in brief:
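Read-out: fluorescence intensity from enzymatic turnover of substrate by recombinant CYP1A1, loss of signal indicating inhibition. Incubation 1 h post-dose. Primary single-point 10 uM in duplicate; actives rerun singly with top concentration 20 uM.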

The target in assay [7] is human CYP2A6, CYP2A6 (gene 1548) (UniProt P11509). Put plainly: NVS_ADME_hCYP2A6: NovaScreen (NVS) CYP450-related Enzyme Activity (ADME) Assay for human CYP2A6 (AID 2283099; active means hit-call score of the fitted dose curve at least 0.9, where 1 is the maximum). The method in brief: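 Insect-cell-expressed human CYP2A6 enzyme activity measured by fluorescence intensity 0.5 hour post-dosing. Compounds screened at 10 uM in duplicate, then hits tested singly in concentration series (max 20 uM); acetonitrile baseline.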
Chain of human CYP2A6, CYP2A6 (gene 1548) (P11509 whole entry, looked up): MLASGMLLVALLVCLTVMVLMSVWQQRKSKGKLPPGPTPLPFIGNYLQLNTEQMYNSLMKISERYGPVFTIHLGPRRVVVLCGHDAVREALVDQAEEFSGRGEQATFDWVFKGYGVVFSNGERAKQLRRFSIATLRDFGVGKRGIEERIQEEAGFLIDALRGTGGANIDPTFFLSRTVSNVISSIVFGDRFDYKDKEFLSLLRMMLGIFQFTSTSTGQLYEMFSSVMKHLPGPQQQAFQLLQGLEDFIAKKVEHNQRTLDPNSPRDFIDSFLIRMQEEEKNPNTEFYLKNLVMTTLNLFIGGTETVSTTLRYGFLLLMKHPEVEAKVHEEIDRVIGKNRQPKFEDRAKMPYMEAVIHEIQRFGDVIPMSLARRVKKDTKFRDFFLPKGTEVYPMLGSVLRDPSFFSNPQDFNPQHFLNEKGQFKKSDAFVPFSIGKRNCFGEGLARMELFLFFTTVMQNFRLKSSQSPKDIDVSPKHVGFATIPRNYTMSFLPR

The target of assay [8] is human CYP2B6, CYP2B6 (gene 1555) (UniProt P20813). Kind of assay: NVS_ADME_hCYP2B6: NovaScreen (NVS) CYP450-related Enzyme Activity (ADME) Assay for human CYP2B6 (AID 2283101; active means hit-call score of the fitted dose curve at least 0.9, where 1 is the maximum). As for the experimental part:
NVS_ADME_hCYP2B6 is a biochemical, single-readout assay that uses extracted gene-proteins in a cell-free assay. Measurements were taken 1 hour after chemical dosing in a 96-well plate.NVS_ADME_hCYP2B6 is one of one assay component(s) measured or calculated from the NVS_ADME_hCYP2B6 assay. It is designed to make measurements of enzyme activity, a form of enzyme reporter, as detected with fluorescence intensity signals by Fluorescence technology.Data from the assay component NVS_ADME_hCYP2B6 was analyzed into 1 assay endpoint. This assay endpoint, NVS_ADME_hCYP2B6, was analyzed in the positive analysis fitting direction relative to Acetonitrile as the negative control and baseline of activity. Using a type of enzyme reporter, loss-of-signal activity can be used to understand changes in the enzymatic activity as they relate to the gene CYP2B6. Furthermore, this assay endpoint can be referred to as a primary readout, because this assay has produced multiple assay endpoints where this one serves a enzymatic activity function. To generalize the intended target to other relatable targets, this assay endpoint is annotated to the cyp intended target family, where the subfamily is xenobiotic metabolism.
Binding assays used specific radioligands (tritiated, iodinated) with non-radioactive competitive displacement ligands in agonist or antagonist protocols (as indicated) and various reference compounds and inhibitors to titrate specific binding to receptors and transporters. Most enzyme assays (CYPs, kinases, phosphatases, proteases, HDACs) used recombinant protein and specific substrates (fluorescence mostly, some colorimetric and radioactive) and inhibitors, followed by a biochemical separation of substrate and product. All assays for the biochemical HTS were initially run in duplicate at a single concentration (10 uM for CYP450 assays and 25 uM for all others). […] Each assay was run with positive and negative controls, and concurrent controls on every plate. The follow-up (secondary) screen tested active chemical-pairs in concentration series, as well as a few additional assays not tested in the primary screen, some selected negative inactives, and several cases re-run in the concentration series for confirmatory purposes.

Assay [9] addresses human CYP2D6, CYP2D6 (gene 1565) (UniProt P10635). Put plainly: NVS_ADME_hCYP2D6: NovaScreen (NVS) CYP450-related Enzyme Activity (ADME) Assay for human CYP2D6 (AID 2283107; active means hit-call score of the fitted dose curve at least 0.9, where 1 is the maximum). The method in brief:
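Fluorescence intensity read 1 h post-dosing; insect-cell-expressed recombinant protein with fluorogenic substrate, no cells. Activity is scored as signal loss relative to acetonitrile baseline, first at a single 10 uM concentration in duplicate, then as concentration series for confirmed actives.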

The target of assay [10] is human CYP1A2, CYP1A2 (gene 1544) (UniProt P05177). Put plainly: NVS_ADME_hCYP1A2: NovaScreen (NVS) CYP450-related Enzyme Activity (ADME) Assay for human CYP1A2 (AID 2283102; active means hit-call score of the fitted dose curve at least 0.9, where 1 is the maximum;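 on AC50: potency for inhibition since loss of fluorescence marks reduced CYP1A2 activity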). In short, it runs like this:
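Fluorescence-intensity enzyme activity read-out, taken 0.5 h post-dosing, using insect-cell-derived recombinant CYP1A2 and specific fluorescent substrate. Acetonitrile served as negative control/baseline. Single-concentration duplicate screen at 10 uM, then concentration-response follow-up.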

By AC50 is commonly meant the concentration giving half of the maximal activity seen.

Chain of human CYP1A1, CYP1A1 (gene 1543) (P04798 whole entry, looked up): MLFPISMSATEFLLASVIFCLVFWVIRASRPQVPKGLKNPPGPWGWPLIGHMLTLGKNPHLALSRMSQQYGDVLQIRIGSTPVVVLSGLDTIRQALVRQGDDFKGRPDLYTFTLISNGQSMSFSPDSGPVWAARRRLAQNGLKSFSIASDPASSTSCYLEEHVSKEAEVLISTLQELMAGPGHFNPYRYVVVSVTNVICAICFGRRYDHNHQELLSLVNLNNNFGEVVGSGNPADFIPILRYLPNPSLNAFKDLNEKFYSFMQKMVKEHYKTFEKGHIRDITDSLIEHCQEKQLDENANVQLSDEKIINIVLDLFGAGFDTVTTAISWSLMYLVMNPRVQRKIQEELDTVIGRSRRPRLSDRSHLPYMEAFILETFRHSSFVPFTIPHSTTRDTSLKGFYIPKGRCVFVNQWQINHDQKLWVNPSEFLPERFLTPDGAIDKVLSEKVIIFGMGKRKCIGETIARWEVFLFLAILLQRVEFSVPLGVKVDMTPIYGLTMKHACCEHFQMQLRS
Chain of human CYP2B6, CYP2B6 (gene 1555) (P20813 whole entry, looked up): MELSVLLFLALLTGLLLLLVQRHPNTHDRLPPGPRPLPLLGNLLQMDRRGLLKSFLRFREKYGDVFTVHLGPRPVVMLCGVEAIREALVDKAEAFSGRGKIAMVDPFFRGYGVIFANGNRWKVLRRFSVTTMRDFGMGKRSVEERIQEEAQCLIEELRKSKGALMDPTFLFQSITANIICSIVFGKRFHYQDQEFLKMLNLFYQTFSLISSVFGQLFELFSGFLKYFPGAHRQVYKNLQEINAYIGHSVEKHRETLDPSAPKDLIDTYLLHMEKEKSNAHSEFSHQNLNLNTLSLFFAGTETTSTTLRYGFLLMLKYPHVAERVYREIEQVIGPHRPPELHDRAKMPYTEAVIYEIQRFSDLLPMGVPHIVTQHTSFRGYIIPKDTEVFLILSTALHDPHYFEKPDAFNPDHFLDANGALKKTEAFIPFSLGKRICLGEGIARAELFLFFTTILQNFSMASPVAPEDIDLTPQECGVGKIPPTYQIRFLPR
Chain of human CYP1A2, CYP1A2 (gene 1544) (P05177 whole entry, looked up): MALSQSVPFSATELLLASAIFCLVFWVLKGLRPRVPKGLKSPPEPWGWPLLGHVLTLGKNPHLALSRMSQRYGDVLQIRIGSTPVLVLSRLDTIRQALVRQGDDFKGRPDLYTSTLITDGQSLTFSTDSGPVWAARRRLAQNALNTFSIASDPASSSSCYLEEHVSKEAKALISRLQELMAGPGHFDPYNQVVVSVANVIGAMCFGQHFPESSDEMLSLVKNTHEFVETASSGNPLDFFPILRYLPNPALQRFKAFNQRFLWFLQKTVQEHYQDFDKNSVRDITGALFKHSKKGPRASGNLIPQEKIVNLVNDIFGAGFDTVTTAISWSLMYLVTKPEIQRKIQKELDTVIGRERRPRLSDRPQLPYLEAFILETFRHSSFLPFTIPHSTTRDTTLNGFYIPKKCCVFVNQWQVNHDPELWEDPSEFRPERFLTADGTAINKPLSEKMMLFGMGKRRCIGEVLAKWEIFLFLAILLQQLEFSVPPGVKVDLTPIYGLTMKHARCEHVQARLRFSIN
Chain of human CYP2D6, CYP2D6 (gene 1565) (P10635 whole entry, looked up): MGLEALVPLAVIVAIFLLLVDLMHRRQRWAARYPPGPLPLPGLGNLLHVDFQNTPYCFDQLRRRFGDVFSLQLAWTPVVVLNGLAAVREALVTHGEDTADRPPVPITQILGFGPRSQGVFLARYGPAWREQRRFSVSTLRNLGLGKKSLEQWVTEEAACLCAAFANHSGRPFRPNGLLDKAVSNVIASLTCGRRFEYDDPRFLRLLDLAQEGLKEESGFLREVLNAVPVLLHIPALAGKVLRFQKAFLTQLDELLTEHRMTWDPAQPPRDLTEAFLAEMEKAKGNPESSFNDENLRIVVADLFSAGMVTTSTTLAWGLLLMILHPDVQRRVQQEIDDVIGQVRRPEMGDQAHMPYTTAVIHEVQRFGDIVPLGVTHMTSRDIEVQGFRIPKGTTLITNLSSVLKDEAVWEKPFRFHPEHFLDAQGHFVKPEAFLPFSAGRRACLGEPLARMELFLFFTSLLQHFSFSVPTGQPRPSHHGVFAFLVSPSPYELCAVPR

For the molecule `COC(=O)c1ccccc1C(=O)O`, the result in assay [1], in [2], in [3], in assay [4], in [5] and in [6] was inactive.

Regarding `C=CCOC(Cn1ccnc1)c1ccc(Cl)cc1Cl` (configuration not stated), the outcome in assay [1] and in assay [5] was inactive. The AC50 was 13.9 µM (active) in assay [2]; 37.1 µM (active) in [3]; 31.9 µM (active) in [4]; 2.52 µM (active) in [7]; 1.55 µM (active) in assay [6]; 0.188 µM (active) in assay [8]. Moreover, in assay [9], the AC50 is 3.95 µM (active).

With `CC(C)(C)[C@@H](O)[C@@H](Cc1ccc(Cl)cc1)n1cncn1`, the AC50 in assay [2] is 3.76 µM (active); in [3], 7.99 µM (active); in assay [4] it was 12.6 µM (active). Besides, the result in assay [5] was inactive.

As to `CCN(Cc1c(F)cccc1Cl)c1c([N+](=O)[O-])cc(C(F)(F)F)cc1[N+](=O)[O-]`, the result in [1] was inactive. The AC50 in assay [2] is 8.35 µM (active); in assay [3], 8.25 µM (active); in assay [4], 20 µM (active); in assay [5] it was 11.4 µM (active).

Take `CCOC(=O)NCCOc1ccc(Oc2ccccc2)cc1`: the result in assay [1] was inactive. For the same molecule, the AC50 in assay [2] was 15.6 µM (active); in [3] it was 30 µM (active); in assay [4], 16.2 µM (active); in assay [5], 20 µM (active); in assay [9] it was 1.98 µM (active).

For `CC(C)(c1ccc(O)cc1)c1ccc(O)cc1`, the result in assay [2], in [3], in [5], in assay [6] and in [8] was inactive. Further, the AC50 in [3] is 14.5 µM (active); in assay [4], 20.3 µM (active) and 28.7 µM (active) and 25.7 µM (active); in assay [6], 5.22 µM (active); in [8] it was 12.1 µM (active).

As for `N[C@@H](Cc1cc(I)c(Oc2ccc(O)c(I)c2)c(I)c1)C(=O)O`, the outcome in [2], in [3], in assay [4] and in [5] was inactive.

Turning to `CCCCOC(=O)[C@@H](C)Oc1ccc(Oc2ccc(C(F)(F)F)cn2)cc1`, the result in [1], in [2], in assay [3], in [4] and in [5] was inactive.

Regarding `c1ccc(Nc2ccccc2)cc1`, the outcome in assay [2], in assay [3], in [4] and in [5] was inactive.

On to `CCCCCOC(=O)COc1cc(N2C(=O)C3=C(CCCC3)C2=O)c(F)cc1Cl`, for which the result in assay [1], in assay [2], in assay [3] and in assay [5] was inactive. Further, the AC50 in [4] was 14.3 µM (active); in assay [10], 1.29 µM (active).

As to `OB(O)O`, the outcome in assay [2], in [3], in assay [4] and in assay [5] was inactive.

Regarding `O=C(c1ccccc1)C1CCCCC1`, the outcome in assay [1], in [2], in [3], in assay [4] and in [5] was inactive.

On to `COC(=O)c1cccc(C)c1S(=O)(=O)NC(=O)Nc1nc(OCC(F)(F)F)nc(N(C)C)n1`, for which the result in [1], in assay [2], in assay [3], in assay [4] and in assay [5] was inactive.

Consider `CCC(O)=C1C(=O)CC(C(=O)O)CC1=O` (configuration not stated), for which the result in [2], in assay [3], in assay [4] and in assay [5] was inactive.

Regarding `C#C[C@]1(O)CC[C@H]2[C@@H]3CCC4=CC(=O)CC[C@@H]4[C@H]3CC[C@@]21CC`, the result in assay [2], in assay [4] and in assay [5] was inactive. Also, the half-maximal activity concentration (AC50) in [3] was 6.98 µM (active).

Regarding `COC(=O)c1ccc(I)cc1S(=O)(=O)NC(=O)Nc1nc(C)nc(OC)n1`, the outcome in assay [1], in [2], in assay [3], in assay [4] and in [5] was inactive.

As for `CCOC(=O)C(C)Oc1ccc(Oc2nc3ccc(Cl)cc3o2)cc1` (configuration not stated), the result in [1], in assay [2], in assay [3], in assay [5] and in [10] was inactive. The half-maximal activity concentration (AC50) in [4] was 32 µM (active).

On to `S=C(S)NCCNC(=S)S.[Mn+2].[S-]C([S-])=NCCN=C([S-])[S-].[Zn+2]`, for which the AC50 in assay [2] is 7.86 µM (active) and 20 µM (active). The outcome in [2], in assay [3], in [4], in assay [5], in assay [7] and in [6] was inactive. For the same molecule, the molecule was called inactive in assay [10].

As to `c1ccc2[nH]c(-c3cscn3)nc2c1`, the outcome in [1], in assay [2], in assay [3], in [4] and in assay [5] was inactive. For the same molecule, the results for the concentration at half-maximal activity (AC50) in assay [6] and in assay [10] were 4.65 µM (active) and 2.47 µM (active), respectively.

Take `CCCOC(=O)c1ccc(C(=O)OCCC)nc1`: the outcome in [1], in assay [2], in assay [3], in assay [4] and in assay [5] was inactive.

On to `CCOC(=O)COc1cc(-n2ncc(C(F)(F)F)c(C)c2=O)c(F)cc1Cl`, for which the result in assay [1], in [2], in [3], in [4] and in [5] was inactive.

In the case of `COC(=O)c1ccc(CNS(C)(=O)=O)cc1S(=O)(=O)NC(=O)Nc1nc(OC)cc(OC)n1`, the result in [1], in assay [2], in assay [3], in assay [4] and in assay [5] was inactive.

Turning to `O=C(Nc1ccc([N+](=O)[O-])cc1Cl)c1cc(Cl)ccc1O`, the AC50 is 1.78 µM (active) in assay [2], 0.493 µM (active) in [3], 0.148 µM (active) in assay [4] and 0.65 µM (active) in assay [5].

Regarding `CCOC(=O)C(C)Oc1ccc(Oc2cnc3cc(Cl)ccc3n2)cc1` (configuration not stated), the outcome in assay [1], in assay [2], in assay [3], in [4] and in assay [5] was inactive.

Consider `C[C@]12CC[C@@H]3c4ccc(O)cc4C[C@@H](CCCCCCCCCS(=O)CCCC(F)(F)C(F)(F)F)[C@H]3[C@@H]1CC[C@@H]2O` (some centres not stated), for which the outcome in assay [1], in assay [2], in [3], in [4] and in [5] was inactive.

`O=C(c1ccc(O)cc1O)c1ccc(O)cc1O`: the result in assay [1], in assay [2], in [3] and in assay [5] was inactive. For the same molecule, the values for the AC50 in assay [4], in assay [8] and in assay [10] were 20 µM (active), 6.26 µM (active) and 4.04 µM (active), respectively.

Turning to `CN(C)C(=O)Nc1ccc(Cl)c(Cl)c1`, the outcome in [1], in assay [2], in [3], in assay [4] and in [5] was inactive. The AC50 in assay [10] was 1.63 µM (active).

Regarding `CCCOC(=O)NCCCN(C)C`, the outcome in [2], in [3], in assay [4] and in [5] was inactive.
